Records with an inconclusive call do not appear. A number with no mark means an inactive call. The source made the active and inactive calls. Calls come from the whole dose curve; as a rule, active = well fitted inhibition curve with a large enough effect; inconclusive = small, poorly fitted or top-dose-only effect; inactive = flat fitted curve, though single readings scatter.
assay: CHOP2 Reporter Counterscreen Assay for Inhibitors of Ubiquitin-specific Protease USP2a; conditions: purified enterokinase, fluorogenic substrate, 485/531 nm; series mostly up to 38.3 µM; activity change, negative = inhibition: at the top concentration;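 note: activated enterokinase alone at 50 pM in a cell-free format rather than USP2a or CHOP2; nearly all actives have a fitted effect of over 55% in size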
Outline: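 Fluorescence (485/531 nm) read 10 min after adding 25nM reporter substrate to 50 pM activated EK preincubated 30 min RT with compound; Tris pH 8.0/CaCl2/CHAPS buffer. Data normalized to buffer-alone inhibition; concentration-response curves fitted.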
% is set by controls: 0 for no effect and ±100 for the full control effect; potency is the fitted concentration of half-maximal effect.

Structure (SMILES)	activity change, negative = inhibition [%]	Potency
C[C@H](CO)N1C[C@H](C)[C@@H](CN(C)S(=O)(=O)c2cn(C)cn2)Oc2ccc(NC(=O)Cn3cnnn3)cc2C1=O	3.59	
COC(=O)c1c(NC(=O)c2cccnc2)sc(C)c1C	3	
O=C1NC[C@@H](c2ccccc2)OC(=O)[C@@H](Cc2ccc(F)cc2)CC/C=C/C[C@@H]1CC(=O)N(CCO)Cc1ccccc1	-2.43	
O=C(CNC(=O)C1CCCCC1)NC1=NCCS1	0.064	
CC(OC(=O)c1nsc(Cl)c1Cl)C(=O)NCc1ccco1 (configuration not stated)	-2.69	
C[C@H](CO)N1C[C@H](C)[C@@H](CN(C)S(=O)(=O)c2cccs2)Oc2c(NC(=O)Nc3ccc4c(c3)OCO4)cccc2C1=O	1.38	
O=C(O)c1cc(N2N=C(C(F)(F)F)/C(=C/C=C/c3ccco3)C2=O)ccc1Cl		3.98 µM (active)

— PubChem BioAssay AID493169 (National Center for Advancing Translational Sciences (NCATS), 2011)
